Screening results: PubChem, National Center for Advancing Translational Sciences (NCATS)
PI4K2A inh – blocks human PI4K2A kinase activity | AID 1346378 | actives 0.13% (n = 420,000) | purified PI4K2A, ADP-Glo luminescence, 1 h; stronger effect = lower value | activity change, negative = inhibition, % at 76.9 µM | Q9BTU6; in the data active means activity change below about -50%; inconclusive means mostly about -30% to -49%;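 further: -100% = wells without enzyme as full effect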
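In this quantitative HTS, ADP production by PI4K2A was quantified luminescently after 1 h at ambient temperature; 100 microM adenosine served as plate-quality control.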
RGS4 inh – human RGS4 inhibition. P49798. Transcreener GDP fluorescence polarization, RGS4-accelerated GTP hydrolysis. Potency, µM (series often up to 114 µM), inactives show at the top dose activity change, negative = inhibition, most hits filed as inhibitors. actives 0.039% (n = 390,000); active means well fitted inhibition curve with a large enough effect; inconclusive means small, poorly fitted or top-dose-only effect; inactive means no such curve, though single readings can be large or run the other way; further: potency means the concentration at half of the fitted maximal effect; on the % scale 0 is the no-effect control and ±100 the full control effect; nearly all actives have a fitted effect of over 75% in size
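MLSMR compounds (23 nl, pin-transferred) preincubated 10 min at room temperature with a 500nM (2x) first reagent, then RGS4 at 900nM (2x) plus Transcreener GDP mix added; fluorescence polarization (620/688 nm) read before and after 90 min at 30 °C.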
LDHA inh – inhibitors of human lactate dehydrogenase A | activity change, % (values are at about 110 or 230 µM) | P00338 | actives 0.15% (n = 480,000) | purified LDHA, NADH/diaphorase-resazurin fluorescence; stronger effect = lower value | AID 1347041; in the data active means activity change below about -30%; inconclusive means mostly about -25% to -30%;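 further: plate controls were DMSO wells for no effect and wells without enzyme for full effect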
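Enzyme activity of human lactate dehydrogenase 5 (2 nM; 0.06 mM NADH, 0.2 mM pyruvate, 5 min, RT) is measured via a resazurin/diaphorase fluorescence readout of residual NADH.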
DRD3 agonist – agonists of human D3 dopamine receptor | max activation, % | D3R DiscoveRx beta-arrestin cells, luminescence, 90 min | P35462 | AID 652048 | actives 0.58% (n = 410,000); in the data active means max activation above about 30%; further: 0% is about no effect
Target sequence (P35462 whole entry, looked up): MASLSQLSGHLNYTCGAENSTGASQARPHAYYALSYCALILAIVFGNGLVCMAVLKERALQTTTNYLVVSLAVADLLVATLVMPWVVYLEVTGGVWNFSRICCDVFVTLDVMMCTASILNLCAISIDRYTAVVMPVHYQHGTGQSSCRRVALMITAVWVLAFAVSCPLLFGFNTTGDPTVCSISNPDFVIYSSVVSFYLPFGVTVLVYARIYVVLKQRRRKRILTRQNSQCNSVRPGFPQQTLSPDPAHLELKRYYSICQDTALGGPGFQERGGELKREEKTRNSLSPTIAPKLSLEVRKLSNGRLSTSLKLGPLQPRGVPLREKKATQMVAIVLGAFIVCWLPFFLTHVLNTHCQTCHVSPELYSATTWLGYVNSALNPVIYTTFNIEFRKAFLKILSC
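Agonist mode: compounds and dopamine controls were applied to plated cells for 90 min at 37 degrees C after an overnight attachment at 1500 cells/well. Luminescent read-out followed 30 - 60 minutes at room temperature with DiscoveRx detection reagent.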
DRD3 antagonist – D3 dopamine receptor (human) antagonism; max response, negative = inhibition, %; actives 2.5% (n = 360,000); P35462; D3R cells, DiscoveRx beta-arrestin luminescence, antagonist mode; stronger effect = lower value; AID 652054; in the data active means max response below about -50%; inconclusive means no clear call, values can overlap the other calls; further: on the % scale 0 is the no-effect control and ±100 the full control effect
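Cells plated overnight at 1500 cells/well, then exposed to library compounds with dopamine controls for 90 minutes at 37 degrees C. DiscoveRx reagent added for 30–60 minutes at room temperature; luminescence read, quantitative HTS format.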
pAkt inh – Akt phosphorylation inhibition. Neuro2A IGF-stimulated pAkt S473 HTRF, 20 min; stronger effect = lower value. AID 651550. actives 0.32% (n = 360,000). activity change, % for hits at 50 µM; in the data active means activity change below about -80%; inconclusive means mostly about -51% to -80%; further: on the % scale 0 is the no-effect control and ±100 the full control effect
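Neuro2A cells in DMEM with 0.5% FBS, overnight at 37 deg C, given compound at single 50 µM final, then IGF (6 nM final) for 20 min at 37 deg C. Lysed; phospho-Akt Ser473 by HTRF after 24 h, 665/615 ratio.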
Active calls of the source: *; i = inactive; ? = inconclusive; . = no result shown; ! = a repeat was not active; [ ] = remark or other dose. Sampled rows, rich in hits. Any-hit rate of the full collection: about 2.8%.

SMILES	PI4K2A inh	RGS4 inh	LDHA inh	DRD3 agonist	DRD3 antagonist	pAkt inh
O=C1NCN(c2ccccc2)C12CCNCC2	2.1	-2.8%	-3.0	-32.9	-86.1*	i
CCOC(=O)c1cc2ccccc2n1C1CCN(Cc2ccccc2)CC1	-4.6	.	3.5	-14.8	-115.7*	i
CC(C)c1ccc(CNCCc2c[nH]c3ccccc23)cc1	.	.	5.1	.	.	.
CCCOc1ccc(CCN)cc1	.	.	0.4	.	.	.
CC(Cc1ccccc1Sc1ccccc1)N(C)C (centres undefined)	-0.9	11.7%	-6.9	-17.1	-64.5*	i
N#Cc1c(-c2cc(F)cc(-c3no[n+]([O-])c3C#N)c2)no[n+]1[O-]	.	.	2.6	.	.	.
CCOC(C(=O)OCC(O)CN(CC)CC)(c1ccccc1)c1ccccc1 (centres undefined)	-7.5	12.2%[11.4 µM]	-4.2	-4.7	-59.7*	i
CNc1cc(Cl)c2nonc2c1[N+](=O)[O-]	-22.6	-32.4%	17.8	-18.9	-108.6*	i
CC(=Nc1c(C)n(C)n(-c2ccccc2)c1=O)c1c(O)n(Cc2ccccc2)c(=O)[nH]c1=O	2.7	16.5%	-5.3	-12.8	-50.7*	i
O=[N+]([O-])/C=C/c1ccc2c(c1)OCO2	-1.6	1.5µM*	.	.	.	.
COc1ccc(C(=O)C2CCCN(Cc3cccc(C)n3)C2)c(OC)c1 (centres undefined)	2.9	-9.0%	-3.0	-9.4	14.1	i
Cc1ccccc1-n1c(C)nc2ccccc2c1=O	8.1	-1.3%	-10.3	67.8*!	11.2	i
COC(=O)C1=C(c2cc3ccccc3o2)C[C@@H]2CC[C@H]1N2C(=O)NCc1ccc(C(F)(F)F)cc1	-1.1	11.6%	-1.4	-4.6	-12.3	i
CC(=O)Nc1ccc(S(=O)(=O)N2Cc3ccccc3-n3nncc3C2)cc1	-2.8	.	-30.0*	1.4	15.7	i
CCC(C)N1CCN(Cc2ccc(OC)c(Br)c2)CC1 (centres undefined)	.	.	-3.8	.	.	.
Cc1ccc2c(CCN)c(C)[nH]c2c1C	.	.	0.6	.	.	.
CN1CCN(c2ccc(C#N)cc2)CC1	.	.	2.6	.	.	.
CCOC(=O)[C@]12Cc3ccc(C)cc3[C@H]1N(C1CCCCC1)C(=O)c1ccccc12	17.0	.	1.8	-8.9	-72.7*	i
O=C(Nc1nc2ccccc2s1)C12CC3CC(CC(C3)C1)C2	.	.	9.3	.	.	.
COC(=O)C1=C(c2cc3ccccc3o2)C[C@@H]2CC[C@H]1N2C(=O)NCCCOC(C)C	-4.4	1.3%	-4.7	-0.5	7.6	i
CCOC(=O)C1C(=O)N(C)C2(C)CC1c1cc(OC)ccc1O2 (centres undefined)	0.8	15.1%	-0.7	1.5	15.1	i
O=[N+]([O-])c1ccccc1CN1CC=C(c2ccc(F)cc2)CC1	-2.6	47.4%	-1.0	-17.5	-68.2*	i
Cc1ccccc1OCC(=O)N1CCN(Cc2cc(=O)n3nc(-c4ccccc4C)sc3n2)CC1	.	.	16.3	.	.	.
CC(=NCCN1CCCCC1)c1c(O)[nH]c(=O)[nH]c1=O	-0.2	55.6%	-14.1	-2.1	-53.1*	i
CCOC(=O)[C@]12Cc3ccc(C)cc3[C@H]1N(C1CCCCC1)C(=O)c1cc(OC)ccc12	9.9	.	1.9	-10.2	?	i
SMILES	PI4K2A inh	RGS4 inh	LDHA inh	DRD3 agonist	DRD3 antagonist	pAkt inh
Cc1cccc(-n2nnnc2C2(N)CCCCC2)c1	.	.	5.0	.	.	.
CN1CCN(c2nccc3c2ncn3C)CC1	4.7	9.3%	-2.6	0.1	-64.0*	i
Nc1ncnc2c1ncn2[C@@H]1O[C@H](COP(=O)(O)CP(=O)(O)O)[C@@H](O)[C@H]1O	-54.2*	350.0%[56.9 µM]	-7.4	-5.5	-9.9	i
CC(C)(C)n1nnnc1C(c1ccccc1)N1CCC2(CC1)C(=O)NCN2c1ccccc1 (centres undefined)	-0.2	.	-5.6	-11.6	-67.4*	i
COC(=O)C1=C(c2ccc(F)cc2F)C[C@@H]2CC[C@H]1N2C(=O)NCc1ccco1	-1.1	-19.9%	1.0	40.7*	?	i
CCN(CC)c1ccc(CN2CC=C(c3ccc(F)cc3)CC2)cc1	3.1	-4.1%	5.6	-17.5	-67.1*	i
CC12CN(CC#N)CC(C)(CN(CC#N)C1)C2=O	.	.	-4.1	.	.	.
